Measured values from PubChem BioAssay.
A number with no mark means an inactive call. Activity calls are given as the source filed them.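 Rule for the calls, unless noted: active = mean inhibition above 46.5%, the solvent-only control mean plus 3 SD; inactive = the rest.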

Assays:
[1] = biological target: Nuclear receptor coactivator 3 (Homo sapiens) (UniProt Q9Y6Q9); experiment: NCOA3 GAL4-fusion reporter inhibition – cell-based, luminescence, quadruplicate, confirmation (AID 588792;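 active = mean inhibition over 43.08%, the solvent-only control mean plus 3 SD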;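 note: 0% = DMSO treated cells and 100% = gossypol at 36 µM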); conditions: HEK293 GAL4-SRC3 luciferase reporter, at 3.6 µM, active compounds read high
[2] = test system: transactivating tegument protein VP16 (Human herpesvirus 1), Gal4-VP16 luciferase reporter; experiment: repression of VP16-driven luciferase reporter – cell-based, luminescence, high throughput, counter-screen for SRC3 inhibitor project (AID 588794; in the data active = inhibition above about 30%); conditions: mammalian cells, at 3.6 µM, active compounds read high
[3] = biological target: Nuclear receptor coactivator 1 (Homo sapiens) (UniProt Q15788); experiment: NCOA1 GAL4-fusion reporter inhibition – cell-based, luminescence, quadruplicate, confirmation (AID 588820;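 active = mean inhibition above 46.68%, the untreated control wells mean plus 3 SD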;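 note: 0% = DMSO wells and 100% = gossypol 36 µM treated wells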); conditions: HEK293 GAL4-SRC1 luciferase reporter, at 3.6 µM, active compounds read high
[4] = repression of VP16-driven luciferase reporter – cell-based, luminescence, high throughput, counter-screen for SRC1 inhibitor project (AID 588824; in the data active = inhibition above about 25%); conditions: cell-based VP16 transactivation luciferase luminescence; at 3.6 µM; active compounds read high
[5] = test system: transactivating tegument protein VP16 (Human herpesvirus 1); experiment: compounds suppressing VP16-driven luciferase signal – cell-based, luminescence, single concentration, counter-screen for SRC2 inhibitor project (AID 652007; in the data active = inhibition above about 36%); conditions: cell-based VP16 transactivation luciferase reporter, at 8.9 µM, active compounds read high
[6] = biological target: Nuclear receptor coactivator 2 (Homo sapiens) (UniProt Q15596); experiment: inhibition of GAL4-SRC2 driven luciferase expression – cell-based, luminescence, HEK293, triplicate, confirmation (AID 652008); conditions: HEK293 GAL4-SRC2 luciferase reporter, at 8.9 µM, active compounds read high;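 note: 0% = DMSO-treated cells and 100% = Gossypol at 36 µM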
Sequence of Nuclear receptor coactivator 2 (Homo sapiens) (Q15596 whole entry, looked up, the tested form may be a part): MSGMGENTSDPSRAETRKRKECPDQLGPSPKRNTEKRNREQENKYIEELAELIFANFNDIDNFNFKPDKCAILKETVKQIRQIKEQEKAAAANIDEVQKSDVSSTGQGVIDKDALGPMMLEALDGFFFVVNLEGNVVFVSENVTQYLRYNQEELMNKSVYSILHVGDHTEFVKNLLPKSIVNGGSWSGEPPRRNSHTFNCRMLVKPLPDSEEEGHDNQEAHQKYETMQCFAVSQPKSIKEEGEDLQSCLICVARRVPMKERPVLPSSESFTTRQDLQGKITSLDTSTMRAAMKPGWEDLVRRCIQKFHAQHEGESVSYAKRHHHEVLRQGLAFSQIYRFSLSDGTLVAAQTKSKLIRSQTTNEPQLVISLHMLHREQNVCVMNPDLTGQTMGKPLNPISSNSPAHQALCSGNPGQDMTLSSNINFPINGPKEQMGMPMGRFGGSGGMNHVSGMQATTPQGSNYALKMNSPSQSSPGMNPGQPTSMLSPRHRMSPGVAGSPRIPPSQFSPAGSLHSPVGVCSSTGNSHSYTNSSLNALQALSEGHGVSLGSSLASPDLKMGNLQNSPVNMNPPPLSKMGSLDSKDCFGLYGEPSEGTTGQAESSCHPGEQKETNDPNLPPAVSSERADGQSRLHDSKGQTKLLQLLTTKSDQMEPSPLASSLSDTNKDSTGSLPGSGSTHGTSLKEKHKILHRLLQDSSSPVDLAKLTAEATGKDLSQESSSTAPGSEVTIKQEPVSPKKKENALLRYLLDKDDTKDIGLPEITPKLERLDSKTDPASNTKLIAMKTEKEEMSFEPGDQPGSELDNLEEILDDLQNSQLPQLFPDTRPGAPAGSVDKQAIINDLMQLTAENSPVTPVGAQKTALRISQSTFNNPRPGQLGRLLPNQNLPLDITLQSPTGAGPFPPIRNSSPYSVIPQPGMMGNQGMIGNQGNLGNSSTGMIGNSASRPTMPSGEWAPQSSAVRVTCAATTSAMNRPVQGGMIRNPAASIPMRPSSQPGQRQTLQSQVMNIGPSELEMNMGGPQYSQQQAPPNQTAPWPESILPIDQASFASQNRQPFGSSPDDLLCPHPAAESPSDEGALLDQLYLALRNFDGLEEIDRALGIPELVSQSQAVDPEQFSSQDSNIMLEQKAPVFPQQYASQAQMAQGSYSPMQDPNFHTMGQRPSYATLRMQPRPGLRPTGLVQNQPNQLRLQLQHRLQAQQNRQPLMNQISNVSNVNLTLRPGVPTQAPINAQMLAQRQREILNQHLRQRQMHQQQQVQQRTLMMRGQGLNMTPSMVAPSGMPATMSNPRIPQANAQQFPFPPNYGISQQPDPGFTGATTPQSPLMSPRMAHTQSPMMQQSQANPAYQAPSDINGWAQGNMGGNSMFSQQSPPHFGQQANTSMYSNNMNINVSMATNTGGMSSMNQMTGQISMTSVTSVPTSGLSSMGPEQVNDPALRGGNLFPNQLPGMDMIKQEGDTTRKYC

Sequence of Nuclear receptor coactivator 1 (Homo sapiens) (Q15788 whole entry, looked up, the tested form may be a part): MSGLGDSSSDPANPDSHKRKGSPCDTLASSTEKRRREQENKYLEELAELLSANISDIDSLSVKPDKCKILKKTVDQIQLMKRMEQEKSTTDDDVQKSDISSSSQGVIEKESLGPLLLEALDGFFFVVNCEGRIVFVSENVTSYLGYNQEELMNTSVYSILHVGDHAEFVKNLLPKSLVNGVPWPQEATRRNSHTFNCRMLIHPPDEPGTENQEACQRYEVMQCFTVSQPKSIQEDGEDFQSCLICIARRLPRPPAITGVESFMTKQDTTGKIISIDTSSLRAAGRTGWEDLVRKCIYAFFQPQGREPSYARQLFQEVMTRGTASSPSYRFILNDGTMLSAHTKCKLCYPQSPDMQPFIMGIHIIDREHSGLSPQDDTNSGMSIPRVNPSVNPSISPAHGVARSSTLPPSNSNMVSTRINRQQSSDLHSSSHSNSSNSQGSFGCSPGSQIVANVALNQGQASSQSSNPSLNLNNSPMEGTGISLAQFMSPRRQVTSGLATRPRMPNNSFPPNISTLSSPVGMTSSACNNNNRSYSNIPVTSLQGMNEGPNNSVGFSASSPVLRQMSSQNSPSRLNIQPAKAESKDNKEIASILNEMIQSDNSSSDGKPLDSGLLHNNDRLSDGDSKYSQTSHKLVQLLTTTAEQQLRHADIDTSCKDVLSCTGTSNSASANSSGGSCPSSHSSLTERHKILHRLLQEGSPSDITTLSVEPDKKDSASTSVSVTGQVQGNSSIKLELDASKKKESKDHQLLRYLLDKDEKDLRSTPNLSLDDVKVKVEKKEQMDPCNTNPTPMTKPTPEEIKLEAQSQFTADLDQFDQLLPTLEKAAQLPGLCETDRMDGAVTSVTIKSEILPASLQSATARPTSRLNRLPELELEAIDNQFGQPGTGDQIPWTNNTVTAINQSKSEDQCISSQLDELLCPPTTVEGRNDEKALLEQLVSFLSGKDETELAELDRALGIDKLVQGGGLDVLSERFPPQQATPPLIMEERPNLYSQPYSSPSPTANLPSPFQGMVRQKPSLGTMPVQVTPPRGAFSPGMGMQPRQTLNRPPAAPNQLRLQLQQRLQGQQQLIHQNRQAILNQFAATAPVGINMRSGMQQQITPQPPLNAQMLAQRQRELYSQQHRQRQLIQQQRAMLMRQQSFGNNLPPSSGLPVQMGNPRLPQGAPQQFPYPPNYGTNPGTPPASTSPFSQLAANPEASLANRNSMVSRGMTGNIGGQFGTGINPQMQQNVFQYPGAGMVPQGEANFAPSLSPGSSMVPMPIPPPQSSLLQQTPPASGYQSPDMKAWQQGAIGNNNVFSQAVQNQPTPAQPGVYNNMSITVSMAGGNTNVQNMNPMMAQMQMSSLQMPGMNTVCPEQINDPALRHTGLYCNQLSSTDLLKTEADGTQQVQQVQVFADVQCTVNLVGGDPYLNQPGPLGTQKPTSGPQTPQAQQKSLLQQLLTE
Sequence of Nuclear receptor coactivator 3 (Homo sapiens) (Q9Y6Q9 whole entry, looked up, the tested form may be a part): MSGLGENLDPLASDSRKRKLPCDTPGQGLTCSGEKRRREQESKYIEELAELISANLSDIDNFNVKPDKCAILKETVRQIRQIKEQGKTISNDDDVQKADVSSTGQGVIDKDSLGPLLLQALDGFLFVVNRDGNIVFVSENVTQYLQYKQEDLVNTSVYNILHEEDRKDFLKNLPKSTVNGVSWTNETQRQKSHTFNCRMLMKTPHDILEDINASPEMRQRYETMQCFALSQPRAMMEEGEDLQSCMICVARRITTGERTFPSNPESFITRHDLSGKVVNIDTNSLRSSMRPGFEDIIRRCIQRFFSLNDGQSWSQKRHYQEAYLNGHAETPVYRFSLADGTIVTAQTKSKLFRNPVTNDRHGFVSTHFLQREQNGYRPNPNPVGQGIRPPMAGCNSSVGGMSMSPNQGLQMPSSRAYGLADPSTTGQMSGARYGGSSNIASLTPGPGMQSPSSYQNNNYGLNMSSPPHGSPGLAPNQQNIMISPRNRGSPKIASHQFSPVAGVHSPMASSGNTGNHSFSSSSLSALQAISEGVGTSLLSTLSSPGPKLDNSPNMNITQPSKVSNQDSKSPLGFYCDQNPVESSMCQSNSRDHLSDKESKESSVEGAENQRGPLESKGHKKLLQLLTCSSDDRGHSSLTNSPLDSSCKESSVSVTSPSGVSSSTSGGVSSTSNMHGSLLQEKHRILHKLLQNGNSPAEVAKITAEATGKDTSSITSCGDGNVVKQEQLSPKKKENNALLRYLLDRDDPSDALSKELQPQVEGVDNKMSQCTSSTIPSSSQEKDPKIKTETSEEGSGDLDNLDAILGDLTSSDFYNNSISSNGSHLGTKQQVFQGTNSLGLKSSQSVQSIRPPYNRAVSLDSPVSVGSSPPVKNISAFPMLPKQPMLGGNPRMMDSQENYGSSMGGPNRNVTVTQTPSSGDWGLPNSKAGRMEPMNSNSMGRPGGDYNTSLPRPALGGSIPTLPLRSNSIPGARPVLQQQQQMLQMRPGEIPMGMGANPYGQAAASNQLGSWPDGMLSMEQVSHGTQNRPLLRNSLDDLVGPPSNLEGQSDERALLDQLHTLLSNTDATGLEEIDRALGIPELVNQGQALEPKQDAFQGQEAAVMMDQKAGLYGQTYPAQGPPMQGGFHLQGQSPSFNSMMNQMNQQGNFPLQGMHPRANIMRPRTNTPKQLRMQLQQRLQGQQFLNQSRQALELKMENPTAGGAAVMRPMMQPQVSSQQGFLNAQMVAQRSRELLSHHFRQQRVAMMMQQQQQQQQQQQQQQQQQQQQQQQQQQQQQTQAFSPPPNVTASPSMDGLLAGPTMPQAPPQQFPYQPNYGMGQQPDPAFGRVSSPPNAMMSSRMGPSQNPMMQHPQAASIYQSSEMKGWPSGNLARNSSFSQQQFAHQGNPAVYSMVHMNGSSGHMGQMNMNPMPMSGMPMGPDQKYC

Compound	inhibition [1]	inhibition [2]	inhibition [3]	inhibition [4]	inhibition [5]	inhibition [6]
COCCn1c(C)cc(C(=O)COc2ccc(C)nc2[N+](=O)[O-])c1C	24.8%	1.88%	12.1%	-5.22%	23.8%	59.5% (active)
Cc1ccc(/C=C2\SC(=S)N(CCCC(=O)NNC(=O)c3ccccc3O)C2=O)cc1	73.3% (active)	53.6% (active)	74.7% (active)	58.3% (active)	92.8% (active)	95.4% (active)
CCN(c1ccc(OC)cc1)c1ncnc2nc[nH]c12	66.8% (active)	45.6% (active)	67.2% (active)	48.6% (active)	-3.42%	45.7%
CC(C)c1ccc(/C=C2\SC(=S)N(CCC(=O)N3CCCCC3CCO)C2=O)cc1 (stereo not given)	23.5%	-27.8%	10.1%	-48.1%	-75%	76.4% (active)
OCCN(CCO)CC(O)COc1ccc(C23CC4CC(CC(C4)C2)C3)cc1 (stereo not given)	23.8%	18.7%	15.1%	8.76%	61.9% (active)	81.9% (active)
CC1(Cc2cccc(F)c2)C(=O)Nc2ccc(-c3cccnc3)cc21 (stereo not given)	66.8% (active)	49.2% (active)	65% (active)	49% (active)	8.45%	56% (active)
COc1ccc(/C=C/C(=O)Nc2ccccc2C(=O)O)cc1OC	-1.26%	-3.34%	-73.2%	-29.6%	26.9%	37.8%
Cn1cc(C(=O)N/N=C/c2c(O)ccc3ccccc23)ccc1=O	52.8% (active)	42.4% (active)	49.5% (active)	44% (active)	-10.3%	26.8%
O=C(Nc1cccc(C(F)(F)F)c1)Nc1nnc([C@@H]2C[C@H](O)[C@@H](CO)O2)s1	49% (active)	21.6%	29.3%	20.7%	1.58%	29.1%
Cc1nnc(-c2ccccc2)c(=O)n1/N=C/c1c(O)ccc2ccccc12	40.6%	55% (active)	57% (active)	62.6% (active)	-12.9%	23.1%
CC(=O)c1cccc(-c2csc3ncnc(Sc4nnnn4C)c23)c1	33%	20.4%	6.55%	30.8% (active)	24%	15.9%
COc1cccc(NC(=O)Nc2nc(-c3ccc(OC)c(OC)c3)cs2)c1	81.3% (active)	73.5% (active)	37.4%	74% (active)	89.7% (active)	92.9% (active)
COc1cc2ccccc2ccc1=NO	60.1% (active)	38% (active)	56.5% (active)	32.9% (active)	19.7%	59.6% (active)
CCCN1C=CC(=C2C(=O)c3ccccc3C2=O)C=C1	65.4% (active)	51.3% (active)	-14.4%	38% (active)	80.3% (active)	91.3% (active)
CC(/C=C1\SC(=O)N(CCCC(=O)O)C1=O)=C\c1ccccc1	79% (active)	73.6% (active)	71.9% (active)	69.2% (active)	90.3% (active)	95.4% (active)
COc1ccc(N(C(=O)CCl)C(C(=O)NC2CCCCC2)c2cccnc2)cc1 (stereo not given)	75.7% (active)	56.5% (active)	38.8%	51.5% (active)	68.8% (active)	69% (active)
Cn1nc(C(F)(F)F)c(C#N)c1N1CCN(c2ccccc2)CC1	56.3% (active)	31.5% (active)	35.6%	19.3%	4.83%	27.6%
COc1ccc(-c2cc3nc(C)n(N)c(=O)c3s2)cc1	57.6% (active)	41.7% (active)	19.4%	39.4% (active)	72% (active)	83.8% (active)
Cc1ccc(C(=O)CN2C(=O)c3ccccc3S2(=O)=O)cc1	31.6%	48.8% (active)	-23.7%	41.4% (active)	65% (active)	61.9% (active)
Cc1ccc2nc(-c3ccccc3)cn2c1	21.2%	-9.75%	-44.9%	-21.6%	19.2%	51.8% (active)
